Records with an inconclusive call do not appear. A number with no mark means an inactive call. Calls follow the shape of the dose curve; as a rule, active = well fitted inhibition curve with a large enough effect in the repeat runs; inconclusive = weak or mixed curves; inactive = no such curve, though single readings can be large or run the other way.
What follows are compounds tested against Estrogen receptor (Homo sapiens) (UniProt P03372) (assay: qHTS assay to identify small molecule antagonists of the estrogen receptor alpha (ER-alpha) signaling pathway using the BG1 cell line in the presence of 0.1 nM 17-beta-estradiol (AID 1259244; also: nearly all actives have a fitted effect of over 50% in size)). Details: VM7Luc4E2 (BG1) ERE-luciferase, antagonist mode, 0.1 nM E2, 22 h; series mostly up to 92.4 µM; activity change, negative = inhibition: at the top concentration.
Source text: National Center for Advancing Translational Sciences [NCATS]
NIH Chemical Genomics Center [NCGC]
U.S. Environmental Protection Agency [EPA]
National Institutes of Environmental Health Sciences [NIEHS]
National Toxicology Program [NTP]
U.S. Food and Drug Administration [FDA]
Estrogen receptor (ER), a member of the nuclear hormone receptor plays an important role in development, metabolic homeostasis and reproduction. Two subtypes of ER, ER-alpha and ER-beta, have similar expression patterns with some uniqueness in both types. Endocrine disrupting chemicals (EDCs) and their interactions with steroid hormone receptors like ER causes disruption of normal endocrine function. Therefore, it is important to understand the effect of environmental chemicals in ER signaling pathway. For identifying ER antagonists, VM7Luc4E2 cell line was used to screen against Tox21 compound libraries.
VM7Luc4E2 cell line (provided by Denison MS, University of California) endogenously express full-length ER-alpha and is stably transfected with a plasmid containing four estrogen responsive elements (ERE) upstream of a luciferase reporter gene. The current screening for identification of ER-alpha inhibitors against Tox21 compound libraries used lower concentration (0.1 nM) of 17beta-Estradiol as a stimulator.
Tox21 Assay Protocol Summary:
VM7Luc4E2 cells were cultured in phenol red free assay medium containing 10% charcoal stripped FBS for 5 days prior to the assay. The cells were dispensed at 4,000 cells/well in 4 uL of assay medium into white wall/solid-bottom 1536-well plates (Corning Life Sciences, Corning, NY) using a Multidrop Combi (ThermoFisher Scientific, Waltham, MA) dispenser. After the assay plates were incubated at 37C and 5% CO2 for 24 hr, 23 nL of compounds dissolved in DMSO, positive controls or DMSO only was transferred to the assay plates by a Pintool station (Kalypsys, San Diego, CA). The transfer of compounds was followed by the addition of 1 uL of 0.1 nM (final concentration) agonist (17beta-Estradiol)/assay medium using a Flying Reagent Dispenser (FRD, Aurora Discovery, San Diego, CA). The plates were incubated at 37C and 5% CO2 for 22 hr. For luciferase reporter gene assay, 4 uL of ONE-Glo reagent (Promega Corporation, Madison, WI) was added to each well using the FRD and after 30 min incubation at room temperature luminescence intensity was measured using ViewLux plate reader (PerkinElmer, Shelton, CT).
% is scaled to controls: 0 for no effect and ±100 for the full control effect.

Estrogen receptor (Homo sapiens), sequence (P03372 whole entry, looked up): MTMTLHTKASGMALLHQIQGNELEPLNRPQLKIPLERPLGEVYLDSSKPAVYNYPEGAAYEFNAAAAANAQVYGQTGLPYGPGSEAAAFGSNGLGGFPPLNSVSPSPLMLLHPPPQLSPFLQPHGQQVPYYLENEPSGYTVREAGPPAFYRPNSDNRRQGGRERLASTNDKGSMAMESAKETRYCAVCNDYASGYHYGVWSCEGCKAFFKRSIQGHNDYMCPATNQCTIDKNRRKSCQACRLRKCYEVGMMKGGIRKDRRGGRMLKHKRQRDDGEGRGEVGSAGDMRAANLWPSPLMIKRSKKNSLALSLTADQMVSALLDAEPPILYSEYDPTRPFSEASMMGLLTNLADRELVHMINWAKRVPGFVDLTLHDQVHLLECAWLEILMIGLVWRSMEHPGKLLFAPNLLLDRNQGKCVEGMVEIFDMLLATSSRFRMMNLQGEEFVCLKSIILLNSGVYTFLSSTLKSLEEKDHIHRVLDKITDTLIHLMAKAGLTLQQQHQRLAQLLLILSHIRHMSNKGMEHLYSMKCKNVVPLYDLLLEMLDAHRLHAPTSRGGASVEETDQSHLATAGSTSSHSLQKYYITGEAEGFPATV

Going from `COC(=O)c1ccc(C(=O)O)cc1` to `O=Cc1ccc(C(=O)O)cc1`, the “activity change, negative = inhibition” value rises from 5.73% to 9.07%.

First: Cc1nc2ccc(Cl)cc2[nH]1
Second: Cc1cc(C)c(C)c(C)c1
The “activity change, negative = inhibition” value of the first is lower: 1.03% for the first, 15.8% for the second.

Going from `CCCCN1C(=O)c2ccccc2C1=O` to `CC/C=C\CCOC(=O)c1ccccc1`, the “activity change, negative = inhibition” value falls from 14.9% to -0.709%.

Compared with `C/C=C/C(=O)CCCC`, `CCCCNCC` is lower in “activity change, negative = inhibition” value: 1.16% for the first, -13.1% for the second.

First: CC(=O)Oc1ccc(C(C)=O)cc1
Second: Cc1ccc(OC(=O)CC(C)C)cc1
The “activity change, negative = inhibition” value of the first is lower: -7.72% for the first, -0.389% for the second.

Going from `C=CC(C)(CCC=C(C)C)OC(=O)C(C)C` (stereo not given) to `C=CCCCCCCCCOC(C)=O`, the “activity change, negative = inhibition” value falls from 3.18% to -0.467%.

Compared with `C/C=C(\C)C=O`, `C[Si](C)(C)O[Si](O)(O)O` is lower in “activity change, negative = inhibition” value: 31.2% for the first, -4.97% for the second.

First: N#Cc1ccccc1C#N
Second: CCOC(=O)c1ccc(N(C)C)cc1
The “activity change, negative = inhibition” value of the first is lower: 7.11% for the first, 49.3% for the second.

Going from `CCCCN(CCCC)CCCCCCN(CCCC)CCCC` to `CCCCCCCCCCCCCC(=O)OCC`, the “activity change, negative = inhibition” value rises from 4.95% to 5.89%.

Going from `Clc1cc(Cl)c(Cl)c(Cl)c1Cl` to `CCO[Si](CC(C)C)(OCC)OCC`, the “activity change, negative = inhibition” value rises from 3.85% to 30.7%.

For `CCC(C)SSC(C)CC` (stereo not given), the “activity change, negative = inhibition” value was 3.63%.

Going from `C/C(=N\O)c1ccc(OCC(=O)N2CCCCC2)cc1` to `CN(C)CCc1c[nH]c2ccc(CS(=O)(=O)N3CCCC3)cc12`, the “activity change, negative = inhibition” value falls from 53.6% [at 42.5 µM] to 2.14% [at 42.5 µM].

Compared with `C[C@]12C=CC(=O)C=C1[C@@H](F)C[C@@H]1[C@@H]2[C@@H](O)C[C@@]2(C)[C@H]1CC[C@]2(O)C(=O)CO`, `CC(=O)OCC(=O)[C@@]1(O)CC[C@H]2[C@@H]3CCC4=CC(=O)C=C[C@]4(C)[C@H]3[C@@H](O)C[C@@]21C` is lower in “activity change, negative = inhibition” value: 20.7% [at 42.5 µM] for the first, 16.7% [at 42.5 µM] for the second.

First: CC(=O)Nc1ccc(S(=O)(=O)Nc2cc(C)on2)cc1
Second: COc1cc(S(N)(=O)=O)cc(C(=O)O)c1OC
The “activity change, negative = inhibition” value of the first is higher: 2.97% [at 42.5 µM] for the first, -0.37% [at 42.5 µM] for the second.

First: CCOC(=O)[C@H](CCc1ccccc1)N[C@H]1CS[C@H](c2cccs2)CN(CC(=O)O)C1=O
Second: C[C@@H]1CCC[C@H](C)N1CCCC(O)(c1ccccc1)c1ccccn1 (stereo not given in full)
The “activity change, negative = inhibition” value of the first is lower: -6.71% [at 42.5 µM] for the first, 4.81% [at 42.5 µM] for the second.

Going from `COc1cc2nc(N3CCN(C(=O)C4CCCO4)CC3)nc(N)c2cc1OC` (stereo not given) to `CCOC(=O)COc1ccc2c(C)c(CCN(CC)CC)c(=O)oc2c1Cl`, the “activity change, negative = inhibition” value rises from -3.17% [at 42.5 µM] to 4.5% [at 42.5 µM].

Compared with `COCCCOc1cc(C[C@@H](C[C@H](N)[C@@H](O)C[C@H](C(=O)NCC(C)(C)C(N)=O)C(C)C)C(C)C)ccc1OC`, `CN(C)c1cc(NC(=O)CNC(C)(C)C)c(O)c2c1C[C@H]1C[C@H]3[C@H](N(C)C)C(=O)C(C(N)=O)=C(O)[C@@]3(O)C(=O)C1=C2O` is lower in “activity change, negative = inhibition” value: -1.27% [at 42.5 µM] for the first, -2.98% [at 42.5 µM] for the second.

First: C[n+]1ccccc1/C=N/O
Second: CO/N=C(\C(=O)O)c1csc(NC(=O)CCl)n1
The “activity change, negative = inhibition” value of the first is lower: 1.55% [at 42.5 µM] for the first, 6.33% [at 42.5 µM] for the second.

With `CC(O)CCCCn1c(=O)c2c(ncn2C)n(C)c1=O` (stereo not given) the “activity change, negative = inhibition” value was 3.98% [at 42.5 µM].

Going from `C=CCCCCCCCCCCCCCC` to `CCCCCCCCCCCCCCCC(=O)OC`, the activity change, negative = inhibition falls from -1.96% [at 19 µM] to -4.11% [at 19 µM].

With `C[C@@H]1NC(=O)[C@@H](N)CNC(=O)[C@H](C2CCNC(N)=N2)NC(=O)/C(=C/NC(N)=O)NC(=O)[C@H](CNC(=O)C[C@@H](N)CCCN)NC1=O` (stereo not given in full) the activity change, negative = inhibition was 11.8% [at 0.349 µM].

Work on `CCCCCCCCCCCCCCCCN(C)C` yielded an activity change, negative = inhibition of 15.1% [at 8.39 µM].
